Screening results as filed in PubChem.
tim10-1 inh = tim10-1 yeast growth inhibition | S. cerevisiae tim10-1 ts strain growth, BacTiter-Glo, 24 h | actives 2.2% (n = 330,000) | AID 463190 | inhibition, % at 20 µM;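 active means inhibition of at least 40%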;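 further: mutant grown at 25 °C; 0% = DMSO wells with yeast and 100% = wells holding no yeast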
NALP3 yeast inh = NALP3 inhibition in yeast | AID 2825 | inhibition, % at 10 µM | Yeast reconstituted NLRP3/ASC/caspase-1, beta-gal luminescence, 24 h | actives 0.39% (n = 330,000);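 active means inhibition of 50% or more; inactive means inhibition below 50%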;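 further: plate controls were induced DMSO wells for no effect and uninduced yeast grown without galactose for full effect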
tim23-1 inh = tim23-1 yeast growth inhibition; S. cerevisiae tim23-1 growth, BacTiter-Glo luminescence, 24 h; inhibition, % at 20 µM; actives 1.3% (n = 330,000); AID 463212;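 active means growth inhibition of the mutant yeast at or above 50%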;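 further: temperature-sensitive mutant grown at 25 °C; plate controls were DMSO-treated mutant yeast for no effect and medium wells lacking yeast for full effect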
PfHsp90 yeast 2 = growth inhibition of yeast expressing Plasmodium Hsp90 | S. cerevisiae expressing PfHsp90, BacTiter-Glo ATP, 48 h; yeast lacking PDR1 and PDR3 efflux regulators | inhibition, % at 9.4 µM | actives 0.32% (n = 310,000) | AID 504621;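 active means every replicate shows inhibition above about 80%, whatever the replicate mean, limit read from the data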;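 further: 0% = DMSO neutral controls and 100% = 20 µM radicicol positive controls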
TIM10 inh = TIM10 yeast growth inhibition; AID 463195; actives 1.4% (n = 330,000); inhibition, % at 10 µM; S. cerevisiae TIM10 strain growth, BacTiter-Glo luminescence, 24 h;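 active means inhibition of 40% or more at the single tested concentration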;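 further: wild-type TIM10 isogenic control strain grown at permissive 25 °C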
tim10-1 conf = confirmation of tim10-1 mutant yeast growth inhibitors. shares compounds with tim10-1 inh. S. cerevisiae tim10-1 ts strain growth, BacTiter-Glo, 24 h. inhibition, % at 20 µM. actives 56% (n = 7,400). AID 463213;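 active means inhibition of yeast growth at or above a set limit in either of two repeat tests at 20 µM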;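 further: tim10-1 mutant grown at permissive 25 °C to find synthetic lethal compounds; 0% = DMSO yeast wells and 100% = medium wells without yeast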
The depositor's hits bear a star; · = no result shown. Only some compounds are listed: those with a hit (about 3.7% of all), similar ones and a draw of the others.

SMILES	tim10-1 inh	NALP3 yeast inh	tim23-1 inh	PfHsp90 yeast 2	TIM10 inh	tim10-1 conf
O=C(NNS(=O)(=O)c1ccccc1)c1cccc(F)c1	8	11	19	-1	-1	·
CC(C)c1cc(NCC2CCCO2)n2c(nc3ccccc32)c1C#N (stereo not given)	48*	11	37	38	26	34*
Cc1ccnc(NC(=O)C23CC4CC(CC(C4)C2)C3)c1	49*	11	38	-14	22	34*
N#Cc1cc(C(=O)c2ccccc2OCC(=O)Nc2ccccc2Cl)cn(C2CCCCC2)c1=O	43*	-3	26	-22	8	18
CC(OC(=O)COc1ccc(Nc2ccccc2)cc1)C(=O)N(C)c1ccccc1 (stereo not given)	42*	24	31	1	13	30*
C/C(=N\Nc1ccc(F)cc1F)c1ccccc1O	29	-1	19	7	0	·
CC(C(=O)NCc1ccc(Cl)cc1)n1cccc1C(=O)c1ccccc1 (stereo not given)	41*	18	35	-10	6	-10
CCN1/C(=C/C=C/C=C/C=C/c2sc3ccccc3[n+]2CC)Sc2ccccc21	19	25	9	2	21	·
O=C(Oc1ccc(Cl)c2cccnc12)N1CCCCC1	18	39	23	-1	17	·
COc1ccccc1N(CC(=O)NCc1ccccc1C)S(=O)(=O)c1ccc(C)cc1	8	20	29	-3	32	·
CC(C)NC(=O)c1cc2cc([N+](=O)[O-])ccc2s1	-24	22	1	-18	2	·
O=C(Nc1cccc(C(=O)N2CCN(c3cccc(Cl)c3)CC2)c1)c1ccccc1	48*	10	31	·	36	37*
COc1cccc(-c2csc(N3CCN(C(=S)Nc4ccccc4Cl)CC3)n2)c1	44*	23	25	-31	29	34*
CCCc1nn(C)c(C(=O)Nc2ccc(CC)cc2)c1Cl	43*	11	20	10	11	11
COc1ccc(C(CNC(=O)c2cccc(S(=O)(=O)Nc3cccc(C)c3)c2)N2CCOCC2)cc1 (stereo not given)	4	12	4	-8	6	·
CC(=O)c1ccc(Sc2nnnn2-c2ccccc2)c([N+](=O)[O-])c1	46*	-6	46	-10	17	31
O=C1/C(=C/c2cccc([N+](=O)[O-])c2)CSc2ccc(Cl)cc21	15	-6	15	11	15	·
CC(C(=O)Nc1ccccc1C#N)N1C(=O)NC2(CCCCCC2)C1=O (stereo not given)	-12	3	9	7	-5	·
CCC(C)NS(=O)(=O)c1ccc(NC(=O)c2ccc([N+](=O)[O-])cc2Cl)cc1 (stereo not given)	46*	4	31	13	25	31*
CCOc1ccc(NCC(=O)Nc2ccc(Cl)cc2C)cc1	45*	17	34	·	17	20
N#Cc1ccc(Cn2ccnc2C(=O)Nc2ccccc2)cc1	57*	-72	2	-5	26	27
CN(C)S(=O)(=O)c1ccc(N2CCCC2)c(C(=O)N2CCN(S(=O)(=O)c3ccc(F)c(F)c3)CC2)c1	·	·	·	-2	·	·
COCCn1c(-c2ccc(OC)cc2)cnc1SCC(=O)Nc1cccc2ccccc12	45*	-19	26	3	-9	9
Cn1cccc1Cc1nnc(SCC(=O)Nc2ccc(F)cc2)n1CCc1ccccc1	42*	-7	38	-24	12	20
Cc1ccc(C)c(C2C(=O)c3ccccc3C2=O)c1	3	9	18	-13	-11	·
SMILES	tim10-1 inh	NALP3 yeast inh	tim23-1 inh	PfHsp90 yeast 2	TIM10 inh	tim10-1 conf
Cc1cccc(C2Nc3cccc4cccc(c34)N2)c1	41*	15	41	-12	36	24
COc1ccc(/C(N)=N/OC(=O)CC2CCCCC2)cc1OC	51*	26	19	-18	18	61*
O=[N+]([O-])c1ccc2oc(C(O)c3cccc(Cl)c3)cc2c1 (stereo not given)	44*	11	47	-23	22	43*
Cc1cc(C)n(S(=O)(=O)c2ccc(Cl)cc2)n1	6	17	11	-28	-5	·
CCNC(=S)N/N=C(\C)c1cccc([N+](=O)[O-])c1	44*	-31	35	6	29	26
CCc1ccc(CNC(=O)CCCn2c(=O)c3cccn3c3cccnc32)cc1	46*	14	34	-9	13	6
O=C(Cn1c(=O)c2cccn2c2cccnc21)N1CCN(c2ccc(Cl)cc2)CC1	43*	8	38	-9	12	-14
COc1ccccc1NC(=S)N1CCN(c2ccccn2)CC1	12	1	1	1	-6	·
O=C(NCCO)c1ccc(Oc2ccc(C(F)(F)F)cc2[N+](=O)[O-])cc1	0	-10	5	-8	0	·
CC(C)NS(=O)(=O)c1ccc(OCC(=O)N2CCN(c3ccccc3)CC2)cc1	16	3	-10	12	11	·
O=C(NC(=S)Nc1cccc(C(F)(F)F)c1)c1csnn1	52*	16	43	-7	14	36*
COc1ccc(C(=O)O/N=C(/c2ccccc2)c2ccncc2)cc1OC	14	19	29	13	35	·
C/C(=N\OC(=O)c1ccc(Cl)c(Cl)c1)c1sc(C)nc1C	21	2	17	31	13	·
CCC1(C)Cc2ccccc2-c2nc(NCCCO)n(-c3ccccc3)c(=O)c21 (stereo not given)	35	14	35	-14	19	·
COC(=O)c1c(C)nc2ccccc2c1C(=O)O	25	5	3	-10	10	·
O=C(CSc1nc(-c2ccc(F)cc2)cs1)NCCN1C(=O)CSC1=O	13	-4	12	·	3	·
COc1ccc2cc(/C=C3\SC(=S)NC3=O)c(N3CCOCC3)nc2c1	42*	25	45	-41	36	39*
COc1ccc(-c2[nH]c(-c3ccc4c(c3)OCO4)nc2-c2ccccc2)cc1	54*	-15	49	59	22	28
COc1cc(C)nc(N(C)S(=O)(=O)c2ccccc2Cl)n1	43*	-9	23	-23	25	26
Cc1cccc(NC(=O)C2(c3ccccc3)CC2(Cl)Cl)c1 (stereo not given)	39	-3	26	-8	23	·
COc1ccc(OC)c(NC(=O)CCN2C(=O)c3cccc([N+](=O)[O-])c3C2=O)c1	25	6	4	-28	8	·
Nc1ccc(C(=O)N/N=C/c2cccc(Oc3ccccc3)c2)cc1	-2	19	36	-11	-2	·
CC1CCC(NC(=O)CCCn2sc3ccccc3c2=O)CC1 (stereo not given)	41*	11	39	10	2	1
CC1CCN(Cc2nnnn2-c2ccc(Cl)cc2)CC1	56*	1	50	-2	17	37*
COc1ccc2[nH]cc(CCNC(=O)Cn3cc(C)c(=O)[nH]c3=O)c2c1	·	·	·	23	·	·
